Source: PubChem BioAssay
Shown are actives, neighbours in structure and some others; about 1.8% of the full set was active somewhere.
TLR4-MyD88 BLA – TLR4-MyD88 interaction inhibition in cells | O00206+Q99836 | HeLa CL3-4 TLR4/MyD88 BLA complementation, FRET ratio | inhibition, % at 8.4 µM | 0.18% of 200,000 active | AID 861; in the data active means inhibition above about 25%
TLR9-MyD88 block – blocks human TLR9 binding to MyD88; Q9NR96+Q99836; CHO BLA complementation TLR9-MyD88, CCF4 FRET ratio; inhibition, % at 4.98 µM; 0.21% of 340,000 active; AID 504734;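 active means inhibition above the mean over all tested compounds plus 3 SD, cut at about 21% in these data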
Bim-Mcl-1 – inhibitors of Bim-Mcl-1 interaction, human. Q07820. Bead-based flow cytometry, Bim peptide-Mcl-1 binding. inhibition, % at 10 µM. 0.1% of 190,000 active; in the data active means inhibition above about 40%
NOD2 RIPK2 PPI – blocks binding of human NOD2 to RIPK2 | inhibition, % at 4.98 µM | 0.38% of 360,000 active | CHO BLA complementation NOD2-RIPK2, CCF4 ratio; in the data active means inhibition above about 21%
Target sequence (O43353 whole entry, looked up): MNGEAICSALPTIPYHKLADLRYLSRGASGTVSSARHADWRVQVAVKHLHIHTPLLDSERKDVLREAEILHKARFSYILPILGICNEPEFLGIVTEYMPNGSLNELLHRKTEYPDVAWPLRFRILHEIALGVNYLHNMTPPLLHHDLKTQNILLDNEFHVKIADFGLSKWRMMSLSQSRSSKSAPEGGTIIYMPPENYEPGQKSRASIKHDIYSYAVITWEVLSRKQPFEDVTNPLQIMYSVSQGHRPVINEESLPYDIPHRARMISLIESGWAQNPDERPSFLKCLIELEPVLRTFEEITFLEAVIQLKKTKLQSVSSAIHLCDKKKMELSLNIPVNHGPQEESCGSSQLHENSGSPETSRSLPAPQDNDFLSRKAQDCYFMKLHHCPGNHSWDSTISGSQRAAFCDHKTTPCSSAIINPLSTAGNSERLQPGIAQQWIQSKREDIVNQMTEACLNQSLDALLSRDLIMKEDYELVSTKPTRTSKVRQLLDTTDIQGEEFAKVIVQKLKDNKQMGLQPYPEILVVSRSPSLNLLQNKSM
Mcl1 Bid PPI – Mcl-1/Bid interaction inhibition. TR-FRET Mcl-1/Bid-Dy647 peptide binding, 1536-well. 0.97% of 220,000 active. Q07820. inhibition, % at 21.7 µM;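 active means compounds that cut the binding signal by more than half at the single screening dose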;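 further: His-tagged Mcl-1 with europium anti-His antibody binding Bid BH3 peptide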
Mcl1-Noxa inh – Mcl-1/Noxa interaction inhibition | TR-FRET Mcl-1/Noxa peptide binding, 2 h | inhibition, % at 21.7 µM | 1.5% of 220,000 active;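 active means compounds that cut the protein-peptide binding signal by more than 50% relative to plate controls in a single-dose test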;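 further: His-tagged Mcl-1 with rhodamine Noxa BH3 peptide and terbium anti-His antibody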
Hits are given with their value; i = inactive; nt = not tested or not shown; ! = repeats disagree.

SMILES	TLR4-MyD88 BLA	TLR9-MyD88 block	Bim-Mcl-1	NOD2 RIPK2 PPI	Mcl1 Bid PPI	Mcl1-Noxa inh
COc1cccc(/C=C/C(=O)OCC(=O)Nc2nnc(-c3ccccc3)o2)c1	nt	i	nt	i	nt	nt
O=C(O)c1cc(-c2ccco2)nn1-c1ccc(Cl)cc1	i	i	i	i	i	81
CCN1CCN(c2ccc(S(=O)(=O)N3CCCCC3)cc2NC(=O)/C=C/c2ccc([N+](=O)[O-])cc2)CC1	nt	i	nt	i	nt	nt
COc1cc(/C=C(\C#N)c2nc(-c3cc4ccccc4oc3=O)cs2)ccc1O	i	i	i	i	63.8	58.8
Cc1ccc(Nc2nc(-c3ccc(F)cc3)cs2)nc1	nt	i	nt	i	nt	nt
O=C(C1=NN(c2ccccc2)C2C(=O)N(c3ccccc3)C(=O)C12)c1ccccc1 (stereo not drawn)	i	i	i	i	i	i
COc1ccc(/C=C2/SC(=S)N(c3ccc(S(=O)(=O)Nc4nccs4)cc3)C2=O)cc1	nt	i	nt	i	i	101.0
COc1ccc(OC)c(CN2CCN(C(=O)c3ccc(S(=O)(=O)Nc4ccccc4F)cc3)CC2)c1	nt	i	nt	i	nt	nt
O=C(CN1C(=O)NC2(CCc3ccccc3C2)C1=O)Nc1ccc(F)cc1 (stereo not drawn)	i	i	i	i	88	i
O=S(=O)(Nc1ccc(-c2ccc3nncn3n2)cc1)c1cccc(F)c1	nt	i	nt	i	nt	nt
CN1CCN(c2nc3c(c(=O)n(C)c(=O)n3C)n2Cc2ccccc2F)CC1	nt	i	nt	i	nt	nt
CCOC(=O)c1sc2nc3c(SCCC(=O)O)cc(C(=O)c4cc(OC)ccc4O)cn3c(=O)c2c1C	i	i	i	i	85	87
CCOC(=O)N1CCN(CC(=O)Nc2cc(OCC)ccc2OCC)CC1	i	i	i	i	60	i
Cc1cc(Nc2ccccc2)nc(N2CCN(C(=O)c3ccc4c(c3)OCO4)CC2)n1	nt	i	nt	i	nt	nt
CCOc1ccccc1N1CCN(CC(=O)Nc2cc(C)on2)CC1	i	i	i	i	i	i
CC(Sc1nc2sc3c(c2c(=O)n1-c1ccccc1)CCCC3)C(=O)O (stereo not drawn)	nt	i	nt	i	i	i
CCCCNC(=O)c1ccc2nc(-c3ccco3)c(-c3ccco3)nc2c1	i	i	i	i	i	93
O=C(CSc1nc2ncc(Cl)cc2[nH]1)Nc1cccc(F)c1	nt	i	nt	i	nt	nt
Cc1ccc(-c2ccc(/C=C(\C#N)C(=O)Nc3cc(C)nn3-c3ccccc3)o2)cc1	i	nt	i	nt	64	nt
CCOC(=O)c1c(NC(=O)COC(=O)c2ccc(Cl)nc2)sc(C)c1C	nt	i	nt	i	nt	nt
O=C1CC2(CCN(C(=O)c3ccc(F)cc3)CC2)Oc2ccccc21	nt	i	nt	i	nt	nt
COc1cccc(C2C(C(=O)c3cccs3)=C(O)C(=O)N2CCN2CCOCC2)c1OC (stereo not drawn)	nt	i	nt	i	nt	nt
O=C(CC1SC(N2CCOCC2)=NC1=O)Nc1cccc(C(F)(F)F)c1 (stereo not drawn)	nt	i	nt	i	nt	nt
O=C(COC(=O)CNC(=O)c1ccc(Cl)cc1)Nc1cccc(S(=O)(=O)N2CCCC2)c1	nt	i	nt	i	i	i
c1ccc(-c2nnc(OCCN3CCOCC3)c3ccccc23)cc1	i	i	79	i	i	i
SMILES	TLR4-MyD88 BLA	TLR9-MyD88 block	Bim-Mcl-1	NOD2 RIPK2 PPI	Mcl1 Bid PPI	Mcl1-Noxa inh
Cc1ncsc1CCC(=O)N1CCCC(C(=O)c2ccc3c(c2)OCO3)C1 (stereo not drawn)	i	i	i	i	i	i
O=C(Nc1ccc([N+](=O)[O-])cc1)Nc1nc(-c2ccc(Cl)s2)cs1	i	i	i	i	i	82
Cc1[nH]nc(-c2ccc(OCc3cnn(-c4ccccc4)c3)cc2O)c1Oc1ccccc1F	i	i	i	i	59	i
COc1ccc(N2C(=O)C(CC(=O)Nc3ccc(Cl)cc3)N(NC(=O)c3cccc(F)c3)C2=S)cc1 (stereo not drawn)	nt	i	nt	i	i	i
O=C(O)CC(NC(=O)COc1ccc(Cl)cc1Cl)C(=O)O (stereo not drawn)	i	i	i	i	72	i
O=C(NC1CCCCC1)C(c1ccc2ncccc2c1)N(Cc1ccccc1)C(=O)c1ccc2c(c1)OCCO2 (stereo not drawn)	i	i	i	i	86	61
COc1ccc(C(=O)Nc2nc3ccc(OC)cc3s2)cc1	nt	i	nt	i	nt	nt
NS(=O)(=O)c1ccc(CCNC(=O)C(=O)c2c[nH]c3ccccc23)cc1	i	i	i	i	99	i
CNC(=O)/C(C#N)=C/c1ccc(-c2ccc(OC)cc2[N+](=O)[O-])o1	i	i	i	i	66.1	i
CCOCCn1c(=NC(=O)/C=C/c2ccccc2Cl)sc2cc(NC(C)=O)ccc21	i	i	i	i	61	i
CC(=O)Nc1ccc(-c2csc(NC(=O)C3CC(=O)N(c4ccc5c(c4)OCCO5)C3)n2)cc1 (stereo not drawn)	nt	i	nt	i	i	87
N#Cc1c(-c2ccco2)cc(C2CC2)nc1N	i	i	i	i	i	i
Nc1nc(CSc2nc3ccccc3s2)nc(Nc2ccccc2)n1	i	nt	i	nt	i	73
CC(C)c1nc2sc3c(=O)[nH]c(=S)[nH]c3c2c2c1CCC2	i	nt	i	nt	i	81
CCOC(=O)c1sc(SCC(=O)Nc2ccc(N(C)C)cc2)nc1N	i	i	i	i	i	72
CC1C/C(=C/c2ccncc2)C(=O)/C(=C/c2ccncc2)C1 (stereo not drawn)	i	i	i	i	i	i
COc1ccc(CNC(=O)COC(=O)c2cc(-c3ccco3)nc3ccccc23)cc1	i	nt	i	nt	i	88.9
NC(=O)c1c(NC(=O)C2c3ccccc3Oc3ccccc32)sc2c1CCCCC2	i	i	i	i	i	68
Cc1cc(C(=O)CN2C(=O)NC3(CCCCC3C)C2=O)c(C)n1Cc1cccs1 (stereo not drawn)	i	i	i	i	i	i
CCOc1ccc(-n2c(SCC(=O)Nc3ccc(CC)cc3)nc3n[nH]c(C)c3c2=N)cc1	i	i	i	i	58.9	58.7
N=C(N)c1ccc(/C=C/c2ccc(C(=N)N)cc2O)cc1	nt	i	nt	i	i	66
CC(C)C(=O)Nc1ccc(Cl)cc1-c1nc2ccccc2[nH]c1=O	nt	i	nt	i	nt	nt
O=C(O)c1ccccc1N/N=C/c1cc(Br)cc(Br)c1O	nt	i	nt	i	i	83
CC(C)c1ccc(NC(=O)Cn2ncn3c(cc4ccccc43)c2=O)cc1	nt	i	nt	i	nt	nt
O=C1ON=C(c2ccc(Cl)cc2)/C1=C/c1ccc(O)cc1	i	nt	i	nt	i	66
SMILES	TLR4-MyD88 BLA	TLR9-MyD88 block	Bim-Mcl-1	NOD2 RIPK2 PPI	Mcl1 Bid PPI	Mcl1-Noxa inh
CCC(C)Sc1cc(-c2nc3ccc(C)cn3c2NCc2ccccc2)ccc1OC (stereo not drawn)	nt	i	nt	27!	nt	nt
CC(C)(C)C(=O)NC1CCN(C(=O)N2CCCC2)CC1	i	i	i	i	i	i
CC1CCc2nc3sc4c(c3c(N)c2C1)CCCC4 (stereo not drawn)	i	i	i	i	i	i
Cc1ccc(S(=O)(=O)N2CCC(C(=O)O)CC2)cc1	i	i	i	i	i	i
CC1(C)Cc2cccc(OCC(=O)OCC(=O)Nc3cccc(S(N)(=O)=O)c3)c2O1	nt	i	nt	i	93	i
O=C(O)c1ccccc1C(=O)c1cccc2ccccc12	nt	i	nt	i	nt	nt
Cc1ccc(C(=O)OCC(=O)Nc2ccc3c(c2)OCO3)c(O)c1	nt	i	nt	i	nt	nt
O=C(CCl)Nc1nc(-c2ccco2)c(-c2ccco2)s1	i	i	i	i	i	53
COc1ccc(CN=Cc2[nH]c3ccc(Br)c(Cl)c3c2O)cc1	i	i	i	i	i	i
